Results published in PubChem BioAssay (NCI).
About 83,000 compounds went through this panel and 20% of them were active in at least one assay; those are over-represented in the sample as a whole.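 Treatment: one concentration, 48 hours, 96-well format. Scoring: percent growth, with anything below 10 considered active.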 Active and inactive are the calls of the source.

tested on: BT-549 breast; test: NCI-60 one-dose screen, 48 h (100 = growth as untreated, 0 = no growth, -100 = all killed); settings: 10 µM

Row | Structure (SMILES) | growth
1 | CC[C@H](C)[C@H](NC(=O)Nc1ccccc1)C(=O)N(C)[C@H](C[C@@H](OC(C)=O)c1nc(C(=O)N[C@@H](Cc2ccccc2)C[C@H](C)C(=O)OC)cs1)C(C)C | 2.56% (active)
2 | c1ccc(CCN2CCCCC2Cc2ccccc2)cc1 (configuration not stated) | 111% (inactive)
3 | CC(=O)O[C@H]1CCC2(C)C(=CCC3C2CCC2(C)/C(=N/OC(=O)c4ccc(N(CCCl)CCCl)cc4)CCC32)C1 (some centres not stated) | 51.4% (inactive)
4 | O=C(N/N=C/c1ccc(N(CCCl)CCCl)cc1)c1cc(=O)[nH]c(=O)[nH]1 | 96.8% (inactive)
5 | O=[As]c1ccc(C(=O)c2ccc(Oc3ccccc3)cc2)cc1 (configuration not stated) | -98.8% (active)
6 | O=[N+]([O-])c1cc([N+](=O)[O-])c(Cl)c(Cl)c1Cl | 49.8% (inactive)
7 | Cc1cc(NC(=O)NCCOc2ccc(N3C(N)=NC(N)=NC3(C)C)cc2Cl)ccc1S(=O)(=O)F | 52.1% (inactive)
8 | COc1ccc2c(c1)NC1=C(C(=O)OC1)C2c1cc(OC)c(OC)c(OC)c1 (configuration not stated) | 7.12% (active)
9 | C=CCc1ccc(OC(=O)Cc2ccccc2)c(OC)c1 | 106% (inactive)
10 | CC(C)(O)/C=C/C(=O)[C@](C)(O)[C@H]1[C@H](O)C[C@@]2(C)[C@@H]3CC=C4[C@@H](C=C(O)C(=O)C4(C)C)[C@]3(C)C(=O)C[C@]12C | -60.1% (active)
11 | C[C@]12CCc3sc(-c4ccc(Cl)cc4)nc3C1=CC[C@@H]1[C@@H]2CC[C@]2(C)C(=O)CC[C@@H]12 | 60.6% (inactive)
12 | C=CCC1(CC)C(=O)NC(=S)NC1=O | 106% (inactive)
